Measured values taken from PubChem BioAssay (EPA / NIEHS).
The source holds several records for some structures; these can differ, active in one and inactive in another. Active and inactive are the calls of the source. How the source made its calls: active means hit-call score of the fitted dose curve at least 0.9, where 1 is the maximum; inactive means score below 0.9.

Read-out: Epidermal growth factor receptor (EGFR), EGFR (gene 1956)
Assay: BSK_hDFCGF_EGFR: BioMAP Diversity Plus: hDFCGF Assay for Epidermal growth factor receptor (EGFR) Biomarker Activity (AID 2283057)
Details: primary human foreskin fibroblasts; actives raise or lower the signal
Description: BSK_hDFCGF is a cell-based, multiplexed-readout assay that uses foreskin fibroblast, a human skin primary cell, with measurements taken at 24 hours after chemical dosing in a 96-well plate.BSK_hDFCGF_EGFR is an assay component measured in the BSK_hDFCGF assay. It measures EGFR antibody related to regulation of gene expression using ELISA technology.Data from the assay component BSK_hDFCGF_EGFR was analyzed into 1 assay endpoint. This assay endpoint, BSK_hDFCGF_EGFR, was analyzed with bidirectional fitting relative to DMSO as the negative control and baseline of activity. Using a type of binding reporter, gain or loss-of-signal activity can be used to understand changes in the signaling as they relate to the gene EGFR. Furthermore, this assay endpoint can be referred to as a primary readout, because this assay has produced multiple assay endpoints where this one serves a signaling function. To generalize the intended target to other relatable targets, this assay endpoint is annotated to the kinase intended target family, where the subfamily is receptor tyrosine kinase.
The levels of cell surface (or secreted, indicated by the prefix "s") biomarker endpoints were measured by ELISA. Overt cytotoxicity to cells in confluent adherent cultures (all systems other than the BT system) was assessed by measuring total protein levels using sulforhodamine B (SRB) staining in parallel cultures at the time of biomarker measurements, indicated as SRB endpoints. For proliferation assays for adherent cell types, individual cell types are cultured at sub-confluence and relative cell numbers quantified by SRB staining at time points optimized for each system (48 h: 3C and CASM3C systems; 72 h: BT and HDF3CGF systems; 96 h: SAg system). SRB was performed by staining cells with 0.1% SRB after fixation with 10% TCA and reading wells at 560 nm.Viability and proliferation of PBMC (T cells) was quantified by Alamar Blue reduction for the SAg and BT systems. For PBMC viability (referred to as PBMC Cytotoxicity within the assay endpoint names), cells were plated (75,000/well in a 96-well plate) and then chemical samples added for 1 h before addition of activators, SEB and TSST-1 (20 ng/mL final concentration each). Cells were incubated for 90 h. Then, Alamar Blue (20 uL/well) (Invitrogen, Cat DAL1100) was added for 6 h, and the plates were read with a fluorescence microplate reader at 546/580 nm (excitation/emission). For PBMC proliferation, cells were plated and activated as above but incubated for only 16 h prior to addition of Alamar Blue. Plates were read after 6 h.

SMILES | outcome | AC50
C[C@]12C[C@H](O)[C@H]3[C@@H](CCC4=CC(=O)CC[C@@]43C)[C@@H]1CC[C@@H]2C(=O)CO | inactive | 
COC(=O)c1ccccc1S(=O)(=O)NC(=O)Nc1nc(OC(F)F)cc(OC(F)F)n1 | inactive | 
CCOC(=O)NCCOc1ccc(Oc2ccccc2)cc1 | inactive | 
CCCN(CCC)c1c([N+](=O)[O-])cc(C(F)(F)F)c(N)c1[N+](=O)[O-] | inactive | 
CCCCC(CC)CN1C(=O)C2C3C=CC(C3)C2C1=O (stereo not given) | inactive | 
CCC(C)OC(=O)N1CCCCC1CCO (stereo not given) | inactive | 
CCOC(=O)C(C)Oc1ccc(Oc2nc3ccc(Cl)cc3o2)cc1 (stereo not given) | inactive | 
Oc1ccc(C(c2ccc(O)cc2)C(Cl)(Cl)Cl)cc1 |  | 13.3 µM (active)
CCOC(=O)C(C)Oc1ccc(Oc2cnc3cc(Cl)ccc3n2)cc1 (stereo not given) | inactive | 
COC(=O)c1ccccc1C(=O)O | inactive | 
CCN(Cc1c(F)cccc1Cl)c1c([N+](=O)[O-])cc(C(F)(F)F)cc1[N+](=O)[O-] | inactive | 
O=C(O)c1ccccc1 | inactive | 
CC(=O)S[C@@H]1CC2=CC(=O)CC[C@]2(C)[C@H]2CC[C@@]3(C)[C@@H](CC[C@@]34CCC(=O)O4)[C@H]12 | inactive | 
CCCCOC(=O)[C@@H](C)Oc1ccc(Oc2ccc(C(F)(F)F)cn2)cc1 | inactive | 
N#CSCSc1nc2ccccc2s1 | inactive | 2.01 µM (active)
Cc1nn(C)c(Oc2ccccc2)c1C=NOCc1ccc(C(=O)OC(C)(C)C)cc1 |  | 3.95 µM (active)
CN(C)C(=O)Nc1ccc(Cl)c(Cl)c1 | inactive | 
O=C(c1ccccc1)C1CCCCC1 | inactive | 
COc1nc(C)nc(NC(=O)NS(=O)(=O)c2ccccc2OCCCl)n1 | inactive | 
c1ccc(Nc2ccccc2)cc1 |  | 34.1 µM (active)

SMILES | outcome | AC50
CCCCOC(=O)C(C)Oc1ccc(Oc2ccc(C(F)(F)F)cn2)cc1 (stereo not given) | inactive | 
CCCCCCC(C)OC(=O)COc1nc(F)c(Cl)c(N)c1Cl (stereo not given) | inactive | 
OB(O)O | inactive | 
COC(=O)c1cccc(C)c1S(=O)(=O)NC(=O)Nc1nc(OCC(F)(F)F)nc(N(C)C)n1 | inactive | 
COC(=O)c1ccc(I)cc1S(=O)(=O)NC(=O)Nc1nc(C)nc(OC)n1 | inactive | 
S=C(S)NCCNC(=S)S.[Mn+2].[S-]C([S-])=NCCN=C([S-])[S-].[Zn+2] | inactive | 
CSC(=O)c1cccc2nnsc12 | inactive | 
C#CCOC(=O)[C@@H](C)Oc1ccc(Oc2ncc(Cl)cc2F)cc1 | inactive | 
CCNc1nc(N)nc(Cl)n1 | inactive | 
CCOC(=O)COc1cc(-n2ncc(C(F)(F)F)c(C)c2=O)c(F)cc1Cl | inactive | 
COc1c(Cl)ccc(Cl)c1C(=O)O | inactive | 
C#C[C@]1(O)CC[C@H]2[C@@H]3CCC4=CC(=O)CC[C@@H]4[C@H]3CC[C@@]21CC | inactive | 
CC(=O)[C@H]1CC[C@H]2[C@@H]3CCC4=CC(=O)CC[C@]4(C)[C@H]3CC[C@]12C | inactive | 
COC(=O)c1ccc(CNS(C)(=O)=O)cc1S(=O)(=O)NC(=O)Nc1nc(OC)cc(OC)n1 | inactive | 
CCCCOCCOCCOCc1cc2c(cc1CCC)OCO2 | inactive | 
CCN(CC)C(=O)c1cccc(C)c1 | inactive | 
CC(C)(C)[C@@H](O)[C@@H](Cc1ccc(Cl)cc1)n1cncn1 | inactive | 
CCCCC(CC)COC(=O)c1ccccc1C(=O)O (stereo not given) | inactive | 
COC(=O)CSc1cc(N=c2sc(=O)n3n2CCCC3)c(F)cc1Cl | inactive | 
